What was measured:
Test in all cases: protein domain microarray probed with biotinylated miRNA; Domain array: 20 mM Tris-HCl pH 7.4, 200 mM KCl, 0.2 mM EDTA, 0.05% NP40, 2 ug/ul heparin, overnight 4 C. ORF array: PBS pH 7.0 with RNase inhibitor, 100 ng RNA; high values mean tight binding
Conditions in all cases: ssRNA
YTHDF1 = biological target: T1, YTHDF1 (Homo sapiens, UniProt Q9BYJ9)
T1 sequence: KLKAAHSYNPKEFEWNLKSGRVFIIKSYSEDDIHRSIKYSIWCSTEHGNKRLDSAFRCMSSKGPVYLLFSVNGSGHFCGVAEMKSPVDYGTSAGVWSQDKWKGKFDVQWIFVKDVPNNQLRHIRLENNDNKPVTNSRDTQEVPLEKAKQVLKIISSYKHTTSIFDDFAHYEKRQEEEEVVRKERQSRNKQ

RBM27 = biological target: T2, RBM27 (Homo sapiens, UniProt Q9P2N5)
T2 sequence: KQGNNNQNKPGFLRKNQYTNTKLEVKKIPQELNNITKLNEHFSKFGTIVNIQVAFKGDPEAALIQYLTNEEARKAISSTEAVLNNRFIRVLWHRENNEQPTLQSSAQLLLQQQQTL

STAU2(3) = biological target: T3, STAU2(3) (Homo sapiens, UniProt Q9NUL3)
T3 chain: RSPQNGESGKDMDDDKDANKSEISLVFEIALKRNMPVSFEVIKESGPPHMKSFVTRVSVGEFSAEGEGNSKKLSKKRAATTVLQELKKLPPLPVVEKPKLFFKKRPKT

RKHD3(1-2) = biological target: T4, RKHD3(1-2) (Homo sapiens, UniProt Q6ZN04)
T4 sequence: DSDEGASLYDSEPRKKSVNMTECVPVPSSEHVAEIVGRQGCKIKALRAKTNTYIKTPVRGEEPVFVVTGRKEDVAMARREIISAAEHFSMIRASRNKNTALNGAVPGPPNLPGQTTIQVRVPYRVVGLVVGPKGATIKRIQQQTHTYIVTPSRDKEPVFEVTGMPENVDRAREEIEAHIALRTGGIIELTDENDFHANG

RBM19(2-4) = biological target: T5, RBM19(2-4) (Homo sapiens, UniProt Q9Y4C8)
T5 sequence: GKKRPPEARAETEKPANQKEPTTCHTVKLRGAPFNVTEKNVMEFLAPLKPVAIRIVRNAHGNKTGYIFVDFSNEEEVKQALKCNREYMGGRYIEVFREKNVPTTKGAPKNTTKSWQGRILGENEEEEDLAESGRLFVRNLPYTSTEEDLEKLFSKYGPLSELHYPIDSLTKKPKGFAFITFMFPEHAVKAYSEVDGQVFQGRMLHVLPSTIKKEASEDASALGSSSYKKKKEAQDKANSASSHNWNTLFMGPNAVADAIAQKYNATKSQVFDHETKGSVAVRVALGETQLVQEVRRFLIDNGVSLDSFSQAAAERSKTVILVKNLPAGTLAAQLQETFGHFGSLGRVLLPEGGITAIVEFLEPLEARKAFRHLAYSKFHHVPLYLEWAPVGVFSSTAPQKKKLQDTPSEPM

RBM26(2) = biological target: T6, RBM26(2) (Homo sapiens, UniProt Q5T8P6)
T6 sequence: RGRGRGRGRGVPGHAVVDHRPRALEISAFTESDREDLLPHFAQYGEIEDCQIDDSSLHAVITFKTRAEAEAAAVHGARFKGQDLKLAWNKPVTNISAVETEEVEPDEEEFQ

RBM14 = biological target: T7, RBM14 (Homo sapiens, UniProt Q96PK6)
T7 sequence: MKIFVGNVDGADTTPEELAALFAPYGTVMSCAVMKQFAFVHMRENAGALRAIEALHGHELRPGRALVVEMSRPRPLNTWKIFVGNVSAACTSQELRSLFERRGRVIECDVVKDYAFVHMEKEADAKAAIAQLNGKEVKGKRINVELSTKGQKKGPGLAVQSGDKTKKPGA

RALYL = RALYL (Homo sapiens, UniProt Q86SE5)
Chain of RALYL (Q86SE5 1-115): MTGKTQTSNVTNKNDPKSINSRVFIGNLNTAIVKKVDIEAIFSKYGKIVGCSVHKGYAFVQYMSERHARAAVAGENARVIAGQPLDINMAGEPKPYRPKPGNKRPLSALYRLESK

PIG38 = biological target: T8, PIG38 (Homo sapiens, UniProt Q8TC92)
T8 sequence: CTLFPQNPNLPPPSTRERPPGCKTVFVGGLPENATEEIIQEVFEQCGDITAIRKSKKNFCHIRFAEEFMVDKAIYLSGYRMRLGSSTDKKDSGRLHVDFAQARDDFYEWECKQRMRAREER

KRR1 = KRR1 (Homo sapiens, UniProt Q13601)
Chain of KRR1 (Q13601 36-250): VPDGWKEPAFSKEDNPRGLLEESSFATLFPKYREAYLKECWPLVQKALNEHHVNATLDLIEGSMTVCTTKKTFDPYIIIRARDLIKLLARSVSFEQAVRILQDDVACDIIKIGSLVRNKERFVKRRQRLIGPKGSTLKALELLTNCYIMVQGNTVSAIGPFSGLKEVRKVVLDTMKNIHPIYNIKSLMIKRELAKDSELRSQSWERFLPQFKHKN

| Sequence | binding signal (YTHDF1) [fluorescence intensity] | binding signal (RBM27) [fluorescence intensity] | binding signal (STAU2(3)) [fluorescence intensity] | binding signal (RKHD3(1-2)) [fluorescence intensity] | binding signal (RBM19(2-4)) [fluorescence intensity] | binding signal (RBM26(2)) [fluorescence intensity] | binding signal (RBM14) [fluorescence intensity] | binding signal (RALYL) [fluorescence intensity] | binding signal (PIG38) [fluorescence intensity] | binding signal (KRR1) [fluorescence intensity] |
| --- | --- | --- | --- | --- | --- | --- | --- | --- | --- | --- |
| CAGUGCAAUGAUGAAAGGGCAU | 51.305 ± 0.0212 | 288 ± 4.19 | 37.5 ± 2.47 | 1440 ± 55 | 2090 ± 439 | 25.8 ± 3.42 | 23.1 ± 3.36 | 381 ± 18.7 | 31.7 ± 0.785 | 74.2 ± 2.13 |
| UGAGGUAGUAGGUUGUAUGGUU | 76.9 ± 5.2 | 657 ± 47.5 | 60.2 ± 7.26 | 1740 ± 134 | 1810 ± 313 | 298 ± 14 | 39.7 ± 3.13 | 1090 ± 62.2 | 53 ± 2.3 | 92.2 ± 12.2 |
| UGAGGUAGUAGGUUGUGUGGUU | 113 ± 10.3 | 985 ± 77.1 | 121 ± 14.8 | 1502 ± 3.98 | 1520 ± 225 | 248 ± 3.91 | 66.3 ± 8.01 | 1030 ± 103 | 72.8 ± 3.97 | 153 ± 3.37 |
| UAGCUUAUCAGACUGAUGUUGA |  | 145 ± 5.61 |  | 1110 ± 41.5 | 901 ± 119 |  |  | 190 ± 59.9 |  |  |
| AGAGGUAGUAGGUUGCAUAGUU | 52.7 ± 4.33 | 486 ± 29.4 | 34.1 ± 5.01 | 2320 ± 70.7 | 2390 ± 546 | 168 ± 6.55 | 26.3 ± 7.16 | 932 ± 89.3 | 44.1 ± 0.488 | 73.6 ± 7.55 |
| UGAGGUAGUAGGUUGUAUAGUU | 22.8 ± 4.72 | 102 ± 16.8 |  | 1250 ± 20.7 | 902 ± 121 | 23.4 ± 0.552 |  | 319 ± 85.1 | 21.4 ± 1.44 | 20.5 ± 1.99 |

Reference: paper PMC11574364
